This note sets out measurements from PubChem BioAssay AID463173 (ICCB-Longwood Screening Facility, Harvard Medical School, 2010).

Each structure is given as a SMILES string. About 4,300 (8.3%) of roughly 52,000 compounds were called active. No stated cut-off is given here; in the data, active means survival mostly below about 52% (no sharp cut-off); inactive means mostly above about 56%. Only a selection was taken, and actives are over-represented in it overall.

For this experiment, the system named is DeltatarO mutant. Nature of the experiment: growth inhibition of S. aureus wild type versus tarO mutant, primary screen, teichoic acid synthesis inhibitors, RN4220, OD600 (AID 463173). The note with it: OD600, 18 h, hits give low values, screened at 18.75 µg/mL (by protocol).
For `CC1=C(C(=O)Nc2ccccc2C)C(c2ccco2)n2ncnc2N1` (stereo not given), the survival was 101% (inactive).
With `CN(C(=O)c1cc(-c2ccccc2)on1)C1CCCCC1`, the survival was 91% (inactive).
Under `CCS(=O)(=O)Nc1ccc2[nH]c(=O)[nH]c2c1` stands 88% (inactive).
Take `Cc1cc(C)cc(NC(=O)c2cccc(N3CCCS3(=O)=O)c2)c1`: the survival was 101% (inactive).
Take `CCCCCCOc1ccc(-c2nc3ccc(Br)cc3c(=O)o2)cc1`: the survival was 83% (inactive).
As to `COc1ccc(Cn2c(CO)cnc2SCC(=O)NCc2ccco2)cc1`, the survival was -5% (active).
Turning to `O=C(Nc1ccccc1C(F)(F)F)N1CCOc2ccc(Cl)cc21`, the survival is 46% (inactive).
With `CCOc1ccc(-c2cc(NC(=O)Nc3ccccc3Cl)c(C(=O)OC)s2)cc1`, the survival is 56% (inactive).
In the case of `CSc1ccc(CNC(=O)CCn2c(=O)c3cccn3c3ccc(F)cc32)cc1`, the survival is 59% (inactive).
In the case of `Cc1ccc(NC(=O)COc2ccc(-c3nn(C)c(=O)c4ccccc34)cc2)cc1`, the survival was 48% (inactive).
For `Oc1cccc(C(Nc2ccccn2)c2ccc3cccnc3c2O)c1Cl` (stereo not given), the survival was 26% (active).
With `Cc1ccc2c(=O)cc(C(=O)Nc3c(C)n(C)n(-c4ccccc4)c3=O)oc2c1`, the survival was 39% (active).
Regarding `O=C(NC1CCCCC1)N1CCN(Cc2ccccc2)CC1`, the survival is 69% (inactive).
For `COc1ccc(CN(Cc2ccco2)c2cnc(S(C)(=O)=O)nc2C(=O)Nc2ccc(F)cc2)cc1`, the survival is 49% (inactive).
Under `COc1ccc(N2CCN(C(=O)c3cn(C)c4ccc(S(=O)(=O)N(C)C5CCCCC5)cc4c3=O)CC2)cc1` stands 93% (inactive); under `COC(=O)c1c(SC)nc2ccccc2c1OCc1ccc(Cl)cc1`, 92% (inactive).
Consider `COCCCNC(=O)c1ccc2c(c1)NC(=O)C(C(C)C)N2` (stereo not given), for which the survival is 57% (inactive).
Regarding `Cc1ccc2c(CC(=O)Nc3nnc(C(C)C)s3)coc2c1C`, the survival was 101% (inactive).
The same measure for `CC(C)c1ccc(Nc2ncnc3onc(-c4ccc(F)cc4)c23)cc1`: 80% (inactive); for `CCOc1ccc(Cn2nnc3c(=O)[nH]c(C4CCN(C(=O)c5ccccc5)CC4)nc32)cc1`: 4% (active).
As to `CCN(CC)CCN(C(=O)c1ccc(C(=O)OC)cc1)c1nc2ccc(Cl)cc2s1`, the survival is -4% (active).
In the case of `CCOc1ccc(CNCCSc2nnnn2C)cc1OC`, the survival was 65% (inactive).
For `CCN(CC)S(=O)(=O)c1ccc(-c2nnc(SCC(=O)N3CCCC3)n2CC)cc1`, the survival is 103% (inactive).
For `CC(C)c1ccc(C(=O)Nc2cccc3cccnc23)cc1`, the survival is -1% (active).
Regarding `CCOc1ccc(S(=O)(=O)N2CCN(c3ccc(Cl)c(Cl)c3)CC2)c2ccccc12`, the survival was 168% (inactive).
Take `COc1ccc(C(=O)Nc2ccc3nc4n(c(=O)c3c2)CCCCC4)cc1OC`: the survival is 91% (inactive).
Under `COc1ccc(NC(=O)c2nnn(Cc3ccc(Br)cc3F)c2N)c(OC)c1` stands 68% (inactive); under `COc1ccccc1N(CC(=O)NCCSCc1ccccc1)S(=O)(=O)c1ccc(C)cc1`, 41% (active).
In the case of `CCOc1ccc(CNC(=O)c2nn(-c3ccc(OC)cc3)c(=O)c3c2c2ccccc2n3C)cc1`, the survival was 101% (inactive).
Regarding `O=C(CN1C(=O)COc2ccc(S(=O)(=O)N3CCCCCC3)cc21)Nc1cccc(Cl)c1`, the survival was 60% (inactive).
`Cc1ccc(-n2ncc(C(=O)N3CCN(C4CCCCC4)CC3)c2C2CCN(C(=O)OC(C)(C)C)CC2)cc1C`: the survival is 85% (inactive).
On to `CC(C)CCn1c(=O)c2sccc2n2c(CCCC(=O)NC(C)C)nnc12`, for which the survival was 96% (inactive).
In the case of `Cc1ccc(-c2nc3ccccn3c2Nc2ccc3c(c2)OCO3)o1`, the survival was 34% (active).
Under `COc1ccc(CNc2nc(-c3ccccc3)nn2C(=O)c2ccccc2OC)cc1` stands 102% (inactive); under `CCc1nc2nc(C)cc(Nc3ccc(Br)cc3F)n2n1`, 128% (inactive); under `COc1ccccc1N(CC(=O)NCCSc1ccccc1)S(=O)(=O)c1ccc(C)cc1`, 62% (inactive).
Turning to `COC(=O)c1[nH]c2ccc(F)cc2c1N`, the survival was 98% (inactive).
Under `CCCCn1cnc2cc(NC(=O)c3cc(OC)c(OC)c(OC)c3)ccc21` stands 66% (inactive).
For `COc1ccccc1CCNC(=O)Cc1c(C)c2cc3c(C)coc3cc2oc1=O`, the survival was 68% (inactive).
As to `Cc1ccc(-c2nc(NC(=O)CSc3cc(C)c4ccccc4n3)ns2)cc1`, the survival was 65% (inactive).
With `CCCCOC(=O)/C(C#N)=C/c1ccc(-c2cccc(C(F)(F)F)c2)o1`, the survival is 46% (active).
On to `CCc1ccc(NC(=O)CCn2nc(C)c(S(=O)(=O)N3CCCCC3)c2C)cc1`, for which the survival is 128% (inactive).
Under `Cc1ccc(C(C)C)c(OCC(=O)Nc2cccc(-c3nc4ncccc4o3)c2)c1` stands 2% (active); under `CCc1ccc(-n2c(=O)c3cccnc3n2CC(=O)Nc2ccccc2C(F)(F)F)cc1`, 71% (inactive).
In the case of `CN(Cc1ccc(F)cc1)S(=O)(=O)c1nnc(NC(=O)c2ccccc2)s1`, the survival is 102% (inactive).
The same measure for `O=C(CN(c1ccc(Cl)c(C(F)(F)F)c1)S(=O)(=O)c1ccccc1)N1CCc2ccccc2C1`: 42% (inactive).
Turning to `COc1ccccc1NC(=O)C1=C(C)Nc2nc(SCc3ccccc3Cl)nn2C1c1ccccn1` (stereo not given), the survival is 171% (inactive).
For the compound `CSc1nc(NC(C)=O)nc(C)c1Br`, the survival is 103% (inactive).
As for `COc1cc2c(cc1OC)C(COc1ccc(F)cc1)N(C(=O)c1ccc(S(=O)(=O)N3CCCC3)cc1)CC2` (stereo not given), the survival was 81% (inactive).
For the compound `Cc1c(C(=O)N(Cc2ccccc2F)C2CCS(=O)(=O)C2)oc2ccccc12` (stereo not given), the survival was 84% (inactive).
On to `CCOc1ccccc1-c1nnc(SCc2ccc(Cl)cc2)o1`, for which the survival was -1% (active).
Regarding `COc1ccccc1CNC(=O)CCc1c(C)c2ccc(OC)c(C)c2oc1=O`, the survival is 74% (inactive).
For `CCOC(=O)c1ccc(NC(=O)Nc2cc3c(cc2N2CCCC2)n(C)c(=O)n3C)cc1`, the survival was 82% (inactive).
Turning to `O=C(CSc1nnc(-c2ccccc2F)o1)N1CCc2ccccc21`, the survival is 100% (inactive).
Regarding `O=C(c1cccs1)N1CCCc2cc(NS(=O)(=O)c3cc(F)ccc3F)ccc21`, the survival is 73% (inactive).
Under `Cc1c(Cl)cccc1NC(=O)Nc1nnc(N2CCCCCC2)s1` stands 84% (inactive); under `Oc1ccccc1-c1nc2cnccn2c1Nc1ccc(Cl)cc1`, 15% (active); under `O=C(O)c1ccccc1SC1CC(=O)N(Cc2ccccc2)C1=O` (stereo not given), 81% (inactive).
On to `COc1ccc(OC)c(CNc2ncc(-c3ccc(Cl)cc3)n2C)c1`, for which the survival was 25% (active).
Consider `CC(=O)Nc1c(C(=O)Nc2cccc(C)c2)nnn1-c1ccc(C)cc1`, for which the survival was 69% (active).
Consider `COc1ccc(C2C=C(c3ccc(Cl)cc3)Nc3nc(-c4ccc(Cl)cc4)nn32)cc1` (stereo not given), for which the survival is 38% (active).
As for `CC(=O)N1CCCC1c1nc2ccccc2n1Cc1ccccc1C` (stereo not given), the survival is 69% (inactive).
Regarding `COc1ccc(N2CCN(C(=O)c3cccn3-c3nnc(N4CCCC4)s3)CC2)cc1`, the survival is 101% (inactive).
With `CCOc1ccc(Nc2c(S(=O)(=O)c3ccc(C)cc3)cnc3ccccc23)cc1`, the survival is 43% (active).
On to `CNC(=S)N1C2CCC1CC(NC(=O)NC13CC4CC(CC(C4)C1)C3)C2` (stereo not given), for which the survival was 79% (inactive).
Under `Cc1ccc(NC(=O)C2CCN(S(=O)(=O)c3c(C)noc3C)CC2)cc1C` stands 91% (inactive); under `COc1ccccc1C(=O)Nc1nnc2n1CCS2`, 69% (inactive).
Under `CC(C)CCNC(=O)CSc1c2c(nc3ccc(Cl)cc13)CCCC2` stands 51% (active); under `COc1ccccc1NC(=O)CSc1nc2ccccc2c2nc(-c3ccccc3)nn12`, 90% (inactive); under `Cc1ccc(CNC(=O)Cn2ncc3c([nH]c4ccc(C)cc43)c2=O)cc1`, 88% (inactive).
Regarding `Cc1cc(C)n(CC(C)O)c(=O)c1C#N` (stereo not given), the survival is 108% (inactive).
On to `Cc1ccc(Cn2c(CNC(=O)c3ccccc3Br)nc3cccnc32)cc1`, for which the survival was 120% (inactive).
Turning to `Cc1cc(S(=O)(=O)Nc2cc3c(cc2N2CCOCC2)n(C)c(=O)c(=O)n3C)ccc1F`, the survival was 72% (inactive).
Consider `Cn1c(=O)[nH]c2cc(-c3noc(-c4cccc(Cl)c4)n3)ccc21`, for which the survival was 87% (inactive).
Turning to `Cc1ccc(/C=C(\C#N)c2nc(-c3ccc(-c4ccccc4)cc3)cs2)cc1`, the survival is 57% (inactive).
Under `CCOc1cc2sc(N3CCC(C(=O)Nc4ccc(C)cc4C)CC3)nc2cc1Br` stands 71% (inactive).
With `CCOc1ccc(-c2csc(-c3nc(-c4ccc(Br)s4)cs3)n2)cc1`, the survival was 83% (inactive).
Under `Cc1ccc(NC(=O)C(C)Sc2nnc(C3CCCCC3)n2C)cc1` (stereo not given) stands 109% (inactive); under `COC(=O)CSc1nnc(-c2cccc(O)c2)o1`, 82% (inactive); under `O=C(CSCn1nnc2c(=O)[nH]c(Cc3ccc(F)cc3)nc21)Nc1cccc(C(F)(F)F)c1`, 64% (inactive).
As to `COc1ccc2nc(SC)nc(C)c2c1`, the survival was 67% (inactive).
Take `COc1ccccc1N1CCN(C(=O)Cn2ncc3ccsc3c2=O)CC1`: the survival was 114% (inactive).
`N#CC(C#N)=Cc1cn(-c2ccccc2)nc1-c1ccccc1`: the survival is 68% (inactive).
Under `Cc1cc(C)cc(NC(=O)Cc2csc(C)n2)c1` stands 39% (active); under `COc1cc(CN(C(=O)Nc2cccc(Cl)c2)c2ccccn2)cc(OC)c1OC`, 68% (inactive); under `Cc1cccc(CCNC(=O)C2CCC(CNS(=O)(=O)c3ccccc3)CC2)c1` (stereo not given), 77% (inactive).
Under `COc1ccc(S(=O)(=O)N(CC(=O)NCCc2ccccc2)c2ccc(Cl)cc2)cc1` stands 83% (inactive); under `O=C(Nc1cc(-c2nc3ccccc3o2)ccc1Cl)c1ccc(Br)o1`, 54% (active); under `CCOc1ccc(CNC(=O)Cn2c(=O)c3cccn3c3ccc(F)cc32)cc1`, 80% (inactive).
For `Cc1ccc(S(=O)(=O)c2nc(-c3ccco3)oc2SCc2ccccc2Cl)cc1`, the survival is 61% (inactive).
